The record followed here is PubChem BioAssay (Tox21).

Assay [1] in a line: qHTS assay to identify small molecule antagonists of the retinoid acid receptor (RAR) signaling pathway - cell viability counter screen (AID 1159551). Note: nearly all actives have a fitted effect of over 35% in size. Note: potency is the fitted concentration of half-maximal effect. The method in brief:
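Cytotoxicity counter screen in C3RL4 cells: 6 h compound exposure with 1 uM retinol (final), viability from cellular ATP by luminescence.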

Assay [2] can be described thus: qHTS assay to identify small molecule agonists of the retinoic acid receptor (RAR) signaling pathway (AID 1159553). The procedure, abridged:
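Agonist activity was scored in C3RL4 cells bearing a retinoic acid response element luciferase construct. Cells were treated with compounds for 6 hr at 37 C, and luciferase signal was measured as luminescence.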

The nature of assay [3]: qHTS assay to identify small molecule antagonists of the estrogen related receptor (ERR) signaling pathway from Tox21 library - cell viability counter screen (AID 1224834). Note: nearly all actives have a fitted effect of over 30% in size. Note: potency is the fitted concentration of half-maximal effect. The procedure, abridged: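 Cytotoxicity of test substances is gauged in the same ERR cells used for the antagonist screen, after 17.5 h of compound treatment at 37 C, by CellTiter-Fluor fluorescence measured after 30 min.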
For orientation: qHTS replaces the single test concentration by a dilution series.

Assay [4] can be described thus: qHTS assay to identify small molecule antagonists of the estrogen related receptor (ERR) signaling pathway - cell viability counter screen (AID 1224818). Note: series mostly up to about 46 µM. The method in brief:
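Cells carrying the ERR pathway reporter were seeded and incubated for 6 hours before compound addition. After a 17.5-hour exposure at 37 C, live-cell protease activity was measured by CellTiter-Fluor fluorescence following 30 minutes of incubation.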

A short description of assay [5]: qHTS assay to identify small molecule antagonists of the estrogen related receptor signaling pathway with the pleiotropic PPARgamma coactivator (PGC) cell viability counter screen (AID 1224822;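 note: series mostly up to about 46 µM; viability read after 17.5 h compound exposure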). The procedure, abridged:
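Seed PGC/ERR cells (2,000/well); incubate 6 h at 37 C/5% CO2; pin-transfer compounds in DMSO; incubate 17.5 h at 37 C; add CellTiter-Fluor; after 30 min read fluorescence.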

The nature of assay [6]: qHTS assay to identify small molecule antagonists of the retinoic acid receptor (RAR) signaling pathway (AID 1159552; note: nearly all actives have a fitted effect of over 50% in size; note: potency is the fitted concentration of half-maximal effect). The procedure, abridged: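 Readout: luciferase luminescence, 30 min post-reagent at RT. Setup: C3RL4 RARE reporter cells, compounds plus retinol 1 uM final, 6 hr incubation at 37 C and 5% CO2.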
Assay [7] can be described thus: qHTS assay to identify small molecule antagonists of the estrogen related receptor (ERR) signaling pathway (AID 1224819; note: nearly all actives have a fitted effect of over 50% in size; note: potency is the fitted concentration of half-maximal effect). The method in brief: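 Compounds dissolved in DMSO were pin-transferred onto ERR cells that had been plated 6 h earlier, and cells were then incubated 18 h at 37 C; signal was luciferase luminescence via One-Glo.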
A short description of assay [8]: qHTS assay to identify small molecule agonists of the estrogen related receptor (ERR) signaling pathway (AID 1224820). The procedure, abridged: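 Cells: ERR line from NTP, 2,000/well. Pre-incubation 6 h, 37 C/5% CO2. Compound (DMSO) pin transfer, 18 h 37 C. One-Glo, 30 min RT, luminescence.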
A short description of assay [9]: qHTS assay to identify small molecule agonists of the estrogen related receptor signaling pathway with the pleiotropic PPARgamma coactivator (PGC) (AID 1224823). The procedure, abridged:
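Steps: plate PGC/ERR cells at 2,000 cells/well; incubate 6 h, 37 C/5% CO2; pin-transfer compounds (DMSO); incubate 18 h, 37 C; add One-Glo; 30 min RT; read luminescence.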

Assay [10] relates to estrogen-related receptor alpha (ERRalpha) with PGC-1alpha coactivator, human. Nature of the assay: qHTS assay to identify small molecule antagonists of the estrogen related receptor signaling pathway with the pleiotropic PPARgamma coactivator (PGC) (AID 1224821; calls by dose curve;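 note: series mostly up to about 46 µM; lower luminescence signal means antagonism of PGC/ERR signalling; nearly all actives have a fitted effect of over 50% in size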). The procedure, abridged:
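Luminescent read-out (One-Glo, 30 min at room temperature) following 18 h treatment of PGC/ERR cells at 37 C with compounds delivered in DMSO. Cells had settled 6 h at 37 C/5% CO2 before dosing.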

Inconclusive results are not listed. Some compounds were tested as several samples or in several runs, with calls that do not always agree. Active and inactive are the calls of the source. Unless noted, calls come from the whole dose curve; as a rule, active = well fitted curve in the direction sought with a large enough effect in the repeat runs; inconclusive = weak or mixed curves; inactive = no such curve, though single readings can be large; an effect the other way counts as inactive or inconclusive.

In the case of `CC(=O)Nc1c(I)c(NC(C)=O)c(I)c(C(=O)O)c1I`, the Potency entry in [1], in [2] and in assay [3] was “inactive” in each case.

`CCc1nc(N)nc(N)c1-c1ccc(Cl)cc1`: the Potency entry in [1] was “inactive”.

With `CN(C)CCOC(c1ccccc1)c1ccccc1`, the Potency entry in assay [1], in assay [2], in [5] and in [3] was “inactive” in each case. Also, the compound was classed as inactive in assay [4].

For the compound `C=CCc1ccc(O)c(OC)c1`, the Potency entry in assay [1], in assay [2] and in assay [3] was “inactive” throughout.

`NC1CCCCC1`: the Potency entry in [1], in assay [6], in [2] and in [3] was “inactive” in each case.

With `CC(C)C(=O)Nc1ccc([N+](=O)[O-])c(C(F)(F)F)c1`, the Potency result in assay [1], in [2] and in [5] was “inactive” throughout. The compound was called inactive in assay [4], in assay [8] and in [9]. Further, the Potency in [7] is 22.8 µM (active).

With `CC(C)c1c(C(=O)Nc2ccccc2)c(-c2ccccc2)c(-c2ccc(F)cc2)n1CC[C@@H](O)C[C@@H](O)CC(=O)O`, the Potency result in assay [1], in [2], in assay [5] and in assay [3] was “inactive” each time. The result in assay [4] was inactive.

As to `Nc1c2c(nc3ccccc13)CCCC2`, the Potency entry in assay [1], in [2], in assay [7], in assay [5] and in assay [3] was “inactive” each time. The outcome in assay [4], in assay [8], in [10] and in assay [9] was inactive.

For `CCCCC1(COC(=O)CCC(=O)O)C(=O)N(c2ccccc2)N(c2ccccc2)C1=O`, the Potency result in [1], in [2] and in assay [3] was “inactive” each time.

Regarding `CN(C)CCOC(C)(c1ccccc1)c1ccccn1` (centres undefined), the Potency entry in [1], in assay [2], in [7], in [5] and in assay [3] was “inactive” throughout. Besides, the call in [4], in assay [8], in assay [10] and in assay [9] was inactive.

Regarding `COc1ccc(CN(CCN(C)C)c2ccccn2)cc1`, the Potency result in assay [1], in assay [2] and in assay [5] was “inactive” each time. For the same compound, in [4], the outcome was inactive.

Take `CCN(Cc1c(F)cccc1Cl)c1c([N+](=O)[O-])cc(C(F)(F)F)cc1[N+](=O)[O-]`: the Potency result in assay [1] and in assay [2] was “inactive” in each case.

Regarding `CCN(CC)C(=O)c1cccc(C)c1`, the Potency entry in [1], in assay [2] and in [3] was “inactive” throughout.

Regarding `C1=CC2C3C=CC(C3)C2C1` (centres undefined), the Potency result in assay [1], in [2], in assay [7] and in assay [5] was “inactive” throughout. Also, the compound was classed as inactive in assay [4], in assay [8], in [10] and in assay [9].

Regarding `C1CCC(C(CC2CCCCN2)C2CCCCC2)CC1` (centres undefined), the results for the Potency in assay [1], in assay [6] and in assay [3] were 29.8 µM (active), 9.44 µM (active) and 29.8 µM (active), respectively.

Take `Cn1c(=O)c2c(ncn2C)n(C)c1=O`: the Potency result in assay [1], in [2], in assay [7] and in assay [5] was “inactive” in each case. For the same compound, the result in assay [4], in assay [8], in assay [10] and in [9] was inactive. Also, the Potency in [3] is 55.1 µM (active) and inactive.

As to `Cc1ncc([N+](=O)[O-])n1CCO`, the Potency result in assay [1], in assay [2] and in [3] was “inactive” each time.

`NC(CO)(CO)CO`: the Potency entry in assay [1], in assay [2] and in [3] was “inactive” throughout.

For `CN(N=O)C(=O)N[C@@H]1[C@@H](O)[C@H](O)[C@@H](CO)O[C@@H]1O`, the Potency entry in assay [1], in [6], in assay [2] and in assay [3] was “inactive” in each case.

As for `CS(=O)(=O)OCCCCOS(C)(=O)=O`, the Potency result in assay [1], in [2] and in assay [3] was “inactive” throughout.

As to `CN(C)C(=O)Nc1ccc(Cl)c(Cl)c1`, the Potency entry in assay [1], in [2] and in assay [3] was “inactive” throughout.
